Screening results (PubChem)
MITF primary – MITF inhibitors, primary screen, biochemical, AlphaScreen, human; inhibition, % at 2.6 µM; AlphaScreen MITF homodimerization, bead proximity signal; Microphthalmia-associated transcription factor (Homo sapiens), O75030; hit rate 0.91% among 650,000; AID 1259374, 2018; in the data active = inhibition above about 50%;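 also: 0% = vehicle wells with protein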
FBW7 activator – FBW7 E3 ligase activators, primary screen, biochemical, AlphaScreen, human | hit rate 0.13% among 650,000 | F-box/WD repeat-containing protein 7 (Homo sapiens), Q969H0 | normalized activity (activation), % at 26.1 µM | AlphaScreen FBW7–phospho-cyclin E peptide binding, activator screen; in the data active = normalized activity above about 1.9%;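 also: purified mutant Fbw7 with reduced substrate affinity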
Target sequence (Q969H0 whole entry, looked up): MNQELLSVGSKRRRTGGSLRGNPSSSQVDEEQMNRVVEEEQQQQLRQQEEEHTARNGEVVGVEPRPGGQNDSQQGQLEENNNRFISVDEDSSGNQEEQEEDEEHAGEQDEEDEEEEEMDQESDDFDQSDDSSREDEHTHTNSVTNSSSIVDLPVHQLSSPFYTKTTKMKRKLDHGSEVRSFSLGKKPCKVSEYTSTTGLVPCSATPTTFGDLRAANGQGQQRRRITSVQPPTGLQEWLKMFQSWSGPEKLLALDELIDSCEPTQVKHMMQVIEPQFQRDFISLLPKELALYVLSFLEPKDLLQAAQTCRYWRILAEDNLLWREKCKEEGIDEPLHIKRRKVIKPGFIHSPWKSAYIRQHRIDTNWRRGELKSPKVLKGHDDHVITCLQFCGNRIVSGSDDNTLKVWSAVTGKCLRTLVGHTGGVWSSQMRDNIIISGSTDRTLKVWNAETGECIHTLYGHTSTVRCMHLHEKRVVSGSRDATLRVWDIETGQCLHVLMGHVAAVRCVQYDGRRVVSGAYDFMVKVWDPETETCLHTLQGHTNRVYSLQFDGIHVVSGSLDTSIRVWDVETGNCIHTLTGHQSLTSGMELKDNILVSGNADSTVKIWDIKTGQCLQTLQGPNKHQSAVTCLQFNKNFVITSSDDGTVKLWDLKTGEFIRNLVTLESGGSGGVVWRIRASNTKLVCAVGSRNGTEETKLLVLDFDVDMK
GPR151 ag – activators of human GPR151, primary screen, cell-based, PathHunter beta-arrestin, luminescence | PathHunter beta-arrestin GPR151 cells | activation, % at 11.2 µM | hit rate 1% among 650,000 | AID 1508602, 2020; in the data active = activation above about 4.9%;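 also: 0% = median of compound wells and 100% = cells with positive control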
TEAD-YAP block – TEAD-YAP interaction inhibition, primary screen, TEAD-YAP interaction inhibitor project, luminescence, HEK-TIYL cells; TEAD-Gal4/YAP UAS-luciferase luminescence; inhibition, % at 9.12 µM; hit rate 1.4% among 640,000; AID 1259422, 2018; in the data active = inhibition above about 32%;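 also: 0% = median of test compound wells and 100% = reference inhibitor wells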
MITF inh conf – MITF inhibitors, retest of hits, confirmation, biochemical, AlphaScreen, triplicate; AlphaScreen MITF homodimerization, biotin/His-MITF beads; inhibition, % at 2.6 µM; hit rate 16% among 4,700; shares compounds with MITF primary;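 active = inhibition above a cutoff derived from the DMSO control wells, cut at about 28% in these data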;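 also: 0% = MITF dimer wells with DMSO only; inhibitors lower the bead chemiluminescence by keeping MITF from dimerizing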
AS interf DR – AlphaScreen optical interference compounds, dose response, counter-screen, biochemical, HTS. shares compounds with MITF primary. AlphaScreen optical interference counterscreen, cell-free. IC50, µM. hit rate 6% among 480. AID 1259373, 2018; call rule not given here
AS interf ctr – AlphaScreen optical interference compounds, counter-screen for MITF inhibitor project, biochemical, triplicate. shares compounds with MITF primary. LysRS AlphaScreen counterscreen, signal interference. inhibition, % at 2.6 µM. hit rate 7.6% among 4,700. AID 1259376, 2018;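 active = inhibition above a cutoff derived from the DMSO control wells, cut at about 30% in these data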
Active calls of the source: *; . = not tested or not shown. A selection: hits, their analogues and other compounds. The true share with any hit is near 3.5%.

SMILES	MITF primary	FBW7 activator	GPR151 ag	TEAD-YAP block	MITF inh conf	AS interf ctr	others
CC(C)N(CCNc1nc(Cl)nc2c1ncn2C1CCCCC1)C(C)C	0	0	1	-5	.	.
COc1ccccc1CN1CCC(N2CCN(c3ccccc3)CC2)CC1	68*	0	0	-6	-5	-5
CCN1CCN(CCOCCOc2ccc(CCC(C)=O)cc2)CC1	66*	0	1	9	7	7
Cc1cccc(NC(=O)c2ccc3c(c2)OCCO3)n1	-11	0	-9	-19	.	.
COc1ccc(Br)cc1CN1CCCC(C(=O)N2CCCCC2)C1 (centres undefined)	84*	0	0	6	9	19
CCOC(=O)c1nnn(-c2nonc2N)c1CN1C(=O)c2ccccc2C1=O	5	0	-1	-8	.	.
COc1cc(NC(=O)c2ccnc(N3CCN(c4ccccn4)CC3)c2)cc(OC)c1OC	4	0	0	14	.	.
O=C1C(=O)N(CCOCCO)C(c2cccs2)/C1=C(\O)c1ccc(F)cc1 (centres undefined)	55*	0	-1	4	2	-6
CCN1CCN(CCCCOc2ccccc2C=O)CC1	58*	0	-1	16	7	7
O=c1c2ccccc2nc(SCc2ccc(F)cc2Cl)n1C1CCCC1	2	0	-1	-6	.	.
COc1ccc(CN2CCN(Cc3cccc(F)c3)CC2)cc1OC	64*	0	-1	3	19	18
CN1CCC(N(C)Cc2c(F)cccc2Cl)CC1	53*	0	4	7	18	7
COc1ccccc1CC(=O)Nc1ccc(C)c(Cl)c1	-8	0	0	-9	.	.
CN1CCN(CCCCOc2ccccc2C=O)CC1	16	0	0	3	.	.
COC(=O)c1ccc(-c2ccc(/C=C3/C(=N)N4N=C(C(C)C)SC4=NC3=O)o2)cc1	16	0	-1	3	.	.
CCOC(=O)C(Cl)NNc1ccccc1[N+](=O)[O-] (centres undefined)	72*	0	-1	-9	20	-1
CCOc1cccc(OCCCN2CCNCC2)c1	54*	0	0	-15	-1	-2
COc1ccc(NC(=O)NNC(=O)c2cc(C3CC3)nc3ccccc23)c(OC)c1	61*	0	1	-2	6	20
Nc1nc(SCc2cccc(Oc3ccccc3)c2)n[nH]1	3	0	0	-3	.	.
Cc1cc(Br)c(S(=O)(=O)NC2CC(C)(C)NC(C)(C)C2)cc1C	12	0	-1	0	.	.
COc1ccc(CCNc2nc(-c3sc(C)nc3C)cs2)cc1OC	71*	0	-1	-10	11	14
O=C(Nc1nc(-c2ccccn2)cs1)C12CC3CC(CC(O)(C3)C1)C2	55*	0	-3	-4	61*	100*
C#CCNc1c(C)c(C)nc2ncnn12	68*	0	0	6	8	16
CCOc1ccccc1NC(=O)c1cc(OCC)c(OCC)c(OCC)c1	3	0	0	13	.	.
CCN(CC)c1nc(NCCc2ccc(OC)cc2)nc(NCc2cccnc2)n1	22	0	1	2	.	.
SMILES	MITF primary	FBW7 activator	GPR151 ag	TEAD-YAP block	MITF inh conf	AS interf ctr	others
CCCc1noc(CN2CCC(N3CCC(C(=O)OCC)CC3)CC2)n1	-11	0	2	6	.	.
COc1cc(-c2nc(Nc3cc(Sc4ccc(F)cc4)cc([N+](=O)[O-])c3)c3ccccc3n2)cc(OC)c1OC	5	0	0	-3	.	.
Fc1ccc(N2CCN(Cc3ccccn3)CC2)cc1	63*	0	1	0	14	42*
O=S(=O)(Nc1cccc2cn[nH]c12)c1ccc(F)cc1	-21	0	-1	4	.	.
COc1ccc(Nc2ncnc3c2c(-c2ccccc2)cn3-c2ccc(F)cc2)cc1OC	18	1	0	-19	.	.
COc1ccc(OC)c(CN2CCC(C(=O)NCC3CCCO3)CC2)c1 (centres undefined)	54*	0	-1	8	-7	0
